Source: PubChem BioAssay
AmpC detergent – inhibitors of E. coli AmpC beta-lactamase with detergent | AmpC hydrolysis of nitrocefin, absorbance 480 nm, 0.01% Triton | AID 485294 | 370,000 compounds, 0.041% hits | P00811 | Potency, µM (top dose mostly 114 µM), most hits filed as inhibitors; note: nearly all actives have a fitted effect of over 25% in size
Target sequence (P00811 whole entry, looked up): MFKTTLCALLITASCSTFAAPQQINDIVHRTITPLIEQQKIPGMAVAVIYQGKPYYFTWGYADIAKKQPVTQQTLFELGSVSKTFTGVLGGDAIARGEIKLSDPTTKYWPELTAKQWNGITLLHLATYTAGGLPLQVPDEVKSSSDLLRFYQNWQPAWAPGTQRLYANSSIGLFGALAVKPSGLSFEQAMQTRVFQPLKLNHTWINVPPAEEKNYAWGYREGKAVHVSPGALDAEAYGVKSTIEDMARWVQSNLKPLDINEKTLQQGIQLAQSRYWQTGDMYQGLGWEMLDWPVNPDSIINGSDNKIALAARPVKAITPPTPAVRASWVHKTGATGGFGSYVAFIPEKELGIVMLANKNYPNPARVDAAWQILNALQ
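20 mM phosphate pH 7.0 + 0.01% (detergent screen) or 0.0001% Triton X-100; 5.3 nM AmpC reagent; cpd preinc 15 min RT; nitrocefin (800 uM stock) to start; A480 q20 s × 4 min; Activity was normalised to no-enzyme and no-compound control wells.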
AmpC inh no detg – AmpC beta-lactamase inhibition without detergent. P00811. AmpC nitrocefin hydrolysis, absorbance 480 nm, 0.0001% Triton. Potency, µM (doses to about 57.1 µM), most hits filed as inhibitors. 330,000 compounds, 0.52% hits. AID 485341; note: nearly all actives have a fitted effect of over 20% in size
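AmpC (5.3 nM in the dispensed reagent) in 20 mM phosphate pH 7.0 with 0.01% (detergent screen) or 0.0001% Triton X-100 was preincubated with compounds for 15 min at room temperature. Nitrocefin was then added from an 800 uM solution, and hydrolysis was followed at 480 nm.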
HCV inh – inhibitors of hepatitis C virus infection | Huh7.5.1 HCVcc-Cre infection, luciferase reporter, 44 h | Potency, µM (highest dose often 41.8 µM), usual class: inhibitors | 340,000 compounds, 3.4% hits | AID 651820
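Seed cells (1,000/well) for 4 h; treat with compound and infect with HCVcc-Cre, moi about 0.5. Incubate 44 h, then detect luciferase activity.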
FMDV antiviral – foot and mouth disease virus antiviral activity; AID 1159524; Potency, µM (doses to about 57.9 µM), most hits filed as inhibitors; 410,000 compounds, 1.2% hits; FMDV antiviral cell-based qHTS; calls by dose curve; tested in HEK293T cells; note: read-out not given here; nearly all actives have a fitted effect of over 45% in size
HCMV inh – inhibitors of human cytomegalovirus. HFF cells, HCMV-luciferase reporter, 72 h; stronger effect = lower value. activity change, negative = inhibition, % at 57.5 µM. 410,000 compounds, 4.5% hits. AID 1259415; in the data active = activity change below about -60%; inconclusive = no clear call, values can overlap the other calls; inactive = above about -39%
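Human foreskin fibroblasts infected with luciferase-reporter HCMV at MOI 1 PFU/cell, compounds at two doses. Luciferase measured 72 h post infection; normalized to buffer-only basal and Salinomycin (10uM) controls.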
Each line names hits and unclear results; the compound was inactive in the other large screens. Rows were chosen to be rich in hits. Some 7.3% of all compounds tested hit in one or more screens of this group. Unless noted, calls come from the whole dose curve; as a rule, active = well fitted curve in the direction sought with a large enough effect; inconclusive = small, poorly fitted or top-dose-only effect, or another doubt; inactive = no such curve, though single readings can be large; an effect the other way counts as inactive or inconclusive.

CCc1noc(C)c1C(=O)Nc1nc2c(C)cc(C)cc2s1	HCV inh 11µM
CCc1nc2ccc(C(=O)Nc3cccc(OCC(=O)N(C)C)c3)cn2c1N(C)Cc1ccc(N(C)C)cc1	none (no result: AmpC detergent, AmpC inh no detg, HCV inh)
COc1ccc(-c2nn(-c3ccccc3)cc2C(=O)NC(=S)NNC(=O)c2ccncc2)cc1	HCMV inh -92
N[C@H]1CC[C@@]23CCCN2C(=O)CCC[C@H]3[C@H]1Cc1ccccc1	none (no result: AmpC detergent, AmpC inh no detg, HCV inh, FMDV antiviral)
COc1ccccc1CN(C)C(=O)CSc1nnc(C2CC2)n1C1CC1	none
O=C(Cc1ccc2c(c1)OCO2)N1CCOc2ccc(CN3CCOCC3)cc2C1	none (no result: AmpC detergent, AmpC inh no detg, HCV inh, HCMV inh)
CC(=O)Nc1ccc(NC(=O)Nc2cccc(Cl)c2)cc1	AmpC detergent inconclusive
C[C@H]1CN([C@@H](C)CO)C(=O)CCCn2cc(nn2)CO[C@@H]1CN(C)S(=O)(=O)c1ccc(C#N)cc1	FMDV antiviral inconclusive (no result: AmpC detergent, AmpC inh no detg, HCV inh)
Cc1ccc(S(=O)(=O)N(C)C)cc1NC(=O)CSc1nc2ncc(Cl)cc2[nH]1	HCV inh 2.5µM, FMDV antiviral inconclusive
COc1cc(OC)cc(C2=Cc3ccc(OC)cc3C(CC(C)=O)N2c2ccc(-c3cccs3)cc2)c1 (stereo unspecified)	HCMV inh -83 (no result: AmpC detergent, AmpC inh no detg, HCV inh)
CC(C)NC(=O)NC(=O)CSc1nnc(COc2ccccc2F)n1C(C)C1CC2CCC1C2 (stereo unspecified)	AmpC detergent inconclusive, HCV inh inconclusive, FMDV antiviral 28µM
CCCN1C(=O)COCc2cc(-c3ccc(N(C)C)cc3)ccc21	none (no result: AmpC detergent, AmpC inh no detg, HCV inh, FMDV antiviral)
Cc1ccc(CNC(=O)CSc2c3c(nc4cc(Cl)ccc24)CCCC3)o1	HCV inh 4.5µM, FMDV antiviral 28µM
O=C(N/N=C\c1ccccc1OCc1ccccc1)c1ccco1	none
COCCCn1c(=N)c(C(N)=S)cc2c(=O)n3cccc(C)c3nc21	HCV inh inconclusive, HCMV inh inconclusive (no result: AmpC detergent, AmpC inh no detg)
CCn1cc([N+](=O)[O-])c(C(=O)N2N=C(c3ccc4ccccc4c3)CC2c2ccccc2O)n1 (stereo unspecified)	HCV inh 10µM
Cc1ccc(-c2nnc(SCC(=O)Nc3ccc4c(c3)oc3ccccc34)n2C)c(Cl)c1	HCV inh inconclusive, HCMV inh -86
CCOC(=O)C1=CN(Cc2cccc(F)c2)S(=O)(=O)N(C)C1c1ccc2ccccc2c1 (stereo unspecified)	HCV inh 11µM (no result: AmpC detergent)
Cc1ccc(OCc2ccc(C(=O)NCc3cccnc3)cc2)cc1C	HCV inh inconclusive, HCMV inh -72
CCOc1ccc(CNC(=O)CSc2c3c(nc4cc(Cl)ccc24)CCCC3)cc1	FMDV antiviral inconclusive, HCMV inh inconclusive (no result: AmpC inh no detg, HCV inh)
Cc1ccc(NS(=O)(=O)c2cc(C(=O)Nc3cccnc3)ccc2C)cc1	AmpC inh no detg 28µM (no result: HCV inh)
COc1ccc(-c2csc(NC(=O)CN3C(=O)C4CCCCC4C3=O)n2)cc1OC (stereo unspecified)	HCV inh inconclusive, FMDV antiviral inconclusive
Cc1ccc(C(=O)NNC(=O)CSc2nnc3c(n2)[nH]c2ccc(F)cc23)cc1	AmpC detergent inconclusive, HCV inh inconclusive
CCOC(=O)Cc1csc(NC(=S)NC(=O)c2ccc(C)cc2)n1	HCMV inh -96
COc1ccc(S(=O)(=O)NCCSc2nnnn2-c2ccccc2)cc1OC	none (no result: AmpC inh no detg, HCV inh)
COc1cccc(CNc2nccn(-c3cc(C)cc(C)c3)c2=O)c1	none (no result: AmpC inh no detg, HCV inh)
O=c1cc(CN2CCCC2)c2c(ccc3ccccc32)o1	none (no result: AmpC detergent, AmpC inh no detg, HCV inh)
CCCOc1ccc(-c2nonc2NC(=O)c2oc3ccc(Cl)cc3c2C)cc1OCCC	none (no result: AmpC inh no detg, HCV inh)
COc1ccc(C)cc1NC(=O)CN(Cc1nnc(-c2ccc(Cl)cc2)o1)C1CCCC1	HCV inh 7.9µM
CCN(CC)CC#CC(OC)(c1ccccc1)c1ccccc1	FMDV antiviral inconclusive, HCMV inh -63
O=C(NCCc1ccccc1)N1c2ccccc2Sc2ccccc21	HCV inh inconclusive, FMDV antiviral 28µM
O=[N+]([O-])c1ccc2c3n([n+]([O-])c2c1)CCN=C3c1ccc(Cl)cc1	HCV inh inconclusive
COc1ccc(OC)c(NC(=O)CN(Cc2ccc(F)cc2)C2CCCCC2)c1	AmpC detergent inconclusive, HCV inh inconclusive, FMDV antiviral inconclusive, HCMV inh -93
C=CCn1cccc(C(=O)Nc2ccc(OCC)cc2)c1=O	HCV inh 11µM, HCMV inh -63
CN(Cc1ccccc1)C(=O)c1cccc(NC(=O)Cc2ccc(NC(=O)C3CCN(C(=O)c4ccccc4)CC3)cc2)c1	none (no result: AmpC detergent, AmpC inh no detg)
